Common to all, as to assay: NCI-60 one-dose screen, 48 h (100 = growth as untreated, 0 = no growth, -100 = all killed)
What all share (conditions): 10 µM unless noted

In experiment [1] the test system is NCI-H23 lung.
Experiment [2] relates to NCI-H226 lung.
Experiment [3] has as its system NCI-H322M lung.
For experiment [4], the system named is HOP-62 NSCLC.
Experiment [5] relates to NCI-H460 lung.
The subject of experiment [6] is HOP-92 NSCLC.
Experiment [7] has as its system NCI-H522 lung.
The subject of experiment [8] is A549/ATCC NSCLC.
The subject of experiment [9] is 786-0 renal.
Experiment [10] has as its system COLO 205 colon.
In experiment [11] the test system is DU-145 prostate.
Experiment [12] has as its system K-562 leukemia.
Experiment [13] relates to MALME-3M melanoma.
In experiment [14] the test system is MDA-MB-231 breast.
Experiment [15] relates to RXF 393 renal.
The subject of experiment [16] is SF-268 CNS.
In experiment [17] the test system is SF-295 CNS.
The subject of experiment [18] is SF-539 CNS.
Experiment [19] has as its system UACC-257 melanoma.
Experiment [20] has as its system M14 melanoma.

Each structure is given as a SMILES string. The panel holds about 83,000 compounds, 20% with a hit somewhere; the sample as a whole holds those more often.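 For each line, cells grew in 96-well plates with the test compound present at a single concentration for 48 hours.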 Values without a mark were called inactive. Active and inactive are the calls of the source. The calls were made as follows: active = growth percent below 10; inactive = the rest.

`COc1ccc(NC(=O)[C@H](CO)NC(=O)OC(C)(C)C)cc1C(=O)Nc1cccc(C2CC(=O)c3c(cc(OC)c(OC)c3OC)O2)c1` (stereo not given in full): the growth in [1] was 50.7%; in [2], 48.1%; in experiment [3], 81.1%; in experiment [4], 83%; in experiment [5], 55.3%; in [6], 81.9%. For the same compound, the growth in experiment [7] was 31.4%; in experiment [8], 68.8%; in [9] it was 68.3%; in experiment [10], 77.2%; in experiment [11], 58.4%; in [12], 28.4%. Further, the growth in [13] is 61.4%; in [14] it was 41.9%; in [15], 53%; in [16] it was 65.1%; in experiment [17] it was 69.1%; in experiment [18] it was 79.1%. In addition, the growth in [19] was 75.3%; in experiment [20], 66%.
In the case of `Cn1cc(-c2nnc(N)nc2-c2c[nH]c3ccc(F)cc23)c2cccnc21`, the growth in [1] is 53.7%; in [2], 72.4%; in experiment [3] it was 71%; in [4] it was 49.2%; in [5], 18%; in experiment [6] it was 92.8%. Further, the growth in experiment [7] was 20.4%; in [8], 47.6%; in experiment [9], 47.2%; in [10], 26.9%; in experiment [11] it was 80.2%; in experiment [12], 15.7%. Also, the growth in experiment [13] is 44.8%; in [14] it was 51.6%; in experiment [15], 65.4%; in experiment [16], 61%; in [17] it was 25.6%; in experiment [18] it was 47.2%. Also, the figures for the growth in [19] and in [20] were 72.7% and 21.6%, respectively.
On to `O=C(c1ccc(OCCN2CCOCC2)cc1)C1[C@H](c2ccc(Cl)cc2)[C@@H](c2ccccc2)NC12C(=O)Nc1ccc(Br)cc12` (stereo not given in full), for which the growth in experiment [1] is 26.1%; in [2] it was 44%; in [3], 53.8%; in experiment [4], 60.6%; in [5] it was 6.73% (active); in experiment [6], -15.1% (active). The growth was 10.3% in [7]; 17.6% in [8]; -4.29% (active) in [9]; -39.3% (active) in [10]; 41.6% in [11]; 1.09% (active) in experiment [12]. In addition, the growth in experiment [13] is 56.3%; in experiment [14], 18.2%; in experiment [15], -1.59% (active); in [16] it was 39.6%; in experiment [17], 21.8%; in experiment [18], 35%. Moreover, the growth in experiment [19] is 39.7%; in experiment [20], 23.8%.
As for `O=C1/C(=C/C2=Cc3ccccc3OC2)SC(=S)N1c1ccccc1F`, the growth was 103% in experiment [1]; 101% in [2]; 105% in experiment [3]; 101% in experiment [4]; 121% in experiment [5]; 61.6% in [6]. Further, the growth in experiment [7] is 92.6%; in experiment [8], 96.7%; in experiment [9], 87.4%; in experiment [10], 116%; in experiment [11], 108%; in experiment [12], 92.4%. Further, the growth in [13] was 96.2%; in [14], 97.2%; in [15], 109%; in [16], 122%; in experiment [17] it was 96.9%; in [18], 97.6%. The growth is 107% in experiment [19] and 93.3% in experiment [20].
For the compound `CCN1C(=O)N(CC)C2NNC(Sc3c(C(=O)O)c4ccccc4n(C4CCCC4)c3=O)=NC21` (stereo not given), the growth in [1] was 36.8%; in experiment [2], 42%; in experiment [3] it was 67.3%; in experiment [4], 44.1%; in [5], 4.22% (active); in [6] it was 73.4%. Also, the growth in [7] was -23.1% (active); in experiment [8] it was 28.2%; in experiment [9], 22.9%; in experiment [10], -31.1% (active); in [11], 2.94% (active); in [12] it was 13.9%. The growth in experiment [13] is 72.4%; in experiment [14], 12.3%; in experiment [15], 50.2%; in experiment [16], 39.2%; in experiment [17], 8% (active); in [18], -24.7% (active). For the same compound, the growth in experiment [19] is 58.7%; in [20] it was -7.72% (active).
`O=C(c1ccc(OCCN2CCOCC2)cc1)C1[C@H](c2ccc(Cl)cc2)[C@@H](c2ccccc2)NC12C(=O)Nc1ccc(Cl)cc12` (stereo not given in full): the growth is 37.9% in experiment [1]; 48.3% in experiment [2]; 55.6% in experiment [3]; 67.7% in [4]; 10.1% in experiment [5]; -11.8% (active) in [6]. Besides, the growth in [7] was 16.3%; in experiment [8] it was 22.9%; in experiment [9] it was 16.6%; in experiment [10], -20.1% (active); in experiment [11], 45.8%; in experiment [12], 4.95% (active). Moreover, the growth in experiment [13] is 69.3%; in experiment [14], 28.7%; in experiment [15], 2.65% (active); in experiment [16], 43.8%; in [17], 27.4%; in [18], 41.5%. In addition, the growth in experiment [19] was 45.4%; in [20], 23.2%.
With `CCOc1ccc(C(=O)NC(=S)Nc2ccc(S(N)(=O)=O)cc2)cc1`, the growth in [1] is 97.5% [100 µM]; in experiment [2] it was 97.1% [100 µM]; in [3], 101% [100 µM]; in experiment [4], 102% [100 µM]; in experiment [5], 102% [100 µM]; in experiment [6] it was 87.9% [100 µM]. Besides, the growth is 77.5% [100 µM] in [7]; 101% [100 µM] in [8]; 99% [100 µM] in [9]; 119% [100 µM] in experiment [10]; 105% [100 µM] in [11]; 98.1% [100 µM] in [12]. The growth in experiment [13] was 87.6% [100 µM]; in experiment [14] it was 102% [100 µM]; in experiment [15], 102% [100 µM]; in experiment [16], 102% [100 µM]; in experiment [17], 104% [100 µM]; in experiment [18], 91.7% [100 µM]. Also, the growth in experiment [19] was 90.6% [100 µM]; in experiment [20], 102% [100 µM].
Regarding `NC(=S)Nc1cccc(NC(N)=S)c1`, the growth in experiment [1] is 98.5%; in experiment [2], 98.1%; in experiment [3] it was 88.3%; in [4] it was 119%; in experiment [5], 110%; in experiment [6] it was 105%. In addition, the growth in experiment [7] was 97.2%; in experiment [8], 93.9%; in experiment [9], 108%; in experiment [10] it was 137%; in [11] it was 101%; in experiment [12] it was 9.26% (active). Moreover, the growth was 84.3% in experiment [13]; 89.7% in experiment [14]; 104% in experiment [15]; 90.9% in experiment [16]; 90.2% in experiment [17]; 100% in experiment [18]. Besides, the figures for the growth in experiment [19] and in experiment [20] were 98.1% and 125%, respectively.

Values taken from PubChem BioAssay (NCI).
